According to PubChem BioAssay (EPA / NIEHS):
Active and inactive are the calls of the source. Rule for the calls: active = hit-call score of the fitted dose curve at least 0.9, where 1 is the maximum; inactive = score below 0.9.

How the values were obtained:
Conditions in all cases: mRNA level, 48 h; actives raise or lower the signal
[1] = read-out: Cytochrome P450 3A4 (Homo sapiens) (UniProt P08684); experiment: LTEA_HepaRG_CYP3A4: Life Technologies and Expression Analysis (LTEA) Assay for CYP3A4 using HepaRG (AID 2283487)
Outline: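 Differentiated HepaRG cells, plated 48 h, then dosed 48 h in serum-free induction medium with 0.5% DMSO, 8 half-log concentrations up to 100 uM, duplicate. CYP3A4 mRNA by qRT-PCR, normalized to ACTB/GAPDH/POLR2A; bidirectional fit versus DMSO.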

[2] = read-out: DNA damage-inducible transcript 3 (DDIT3), DDIT3 (gene 1649); experiment: LTEA_HepaRG_DDIT3: Life Technologies and Expression Analysis (LTEA) Assay for DNA damage-inducible transcript 3 (DDIT3) using HepaRG (AID 2283488)
Outline: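 qRT-PCR readout (Fluidigm TaqMan), housekeeping-normalized to ACTB, GAPDH, POLR2A. HepaRG cells, 48 h exposure, 8-point half-log series from 100 uM in 0.5% DMSO, duplicates. Gain or loss of signal fitted against DMSO baseline.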

[3] = read-out: Pro-epidermal growth factor (Homo sapiens) (UniProt P01133); experiment: LTEA_HepaRG_EGF: Life Technologies and Expression Analysis (LTEA) Assay for Epidermal growth factor (EGF) using HepaRG (AID 2283489)
Outline: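 EGF expression changes in human HepaRG cells are scored by bidirectional fitting relative to 0.5% DMSO controls. Chemicals are tested at eight half-log concentrations up to 100 uM for 48 h in serum-free induction medium.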

[4] = read-out: Ezrin (EZR), EZR (gene 7430); experiment: LTEA_HepaRG_EZR: Life Technologies and Expression Analysis (LTEA) Assay for Ezrin (EZR) using HepaRG (AID 2283491)
Outline: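 EZR transcript levels came from Fluidigm qRT-PCR and were normalized to three housekeeping genes after 48 h chemical exposure of HepaRG cells. Dosing used an 8-point half-log series with a 100 uM top concentration in 0.5% DMSO, tested in duplicate; both directions were fitted versus vehicle.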

[5] = read-out: Cytochrome P450 3A7 (Homo sapiens) (UniProt P24462); experiment: LTEA_HepaRG_CYP3A7: Life Technologies and Expression Analysis (LTEA) Assay for CYP3A7 using HepaRG (AID 2283492)
Outline: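 Cells were thawed, plated, cultured 48 h, then treated for a further 48 h with chemicals (eight-point half-log series from 100 uM, 0.5% DMSO). RNA was isolated and CYP3A7 expression quantified by qRT-PCR normalised to ACTB, GAPDH and POLR2A.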

[6] = read-out: CYP3A5 (gene 1577); experiment: LTEA_HepaRG_CYP3A5: Life Technologies and Expression Analysis (LTEA) Assay for CYP3A5 using HepaRG (AID 2283493)
Outline: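 qRT-PCR read-out: CYP3A5 transcript in HepaRG lysates, housekeeping-normalized (ACTB/GAPDH/POLR2A), fitted bidirectionally against 0.5% DMSO baseline. Exposure 48 h, eight half-log concentrations up to 100 uM, duplicates.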

[7] = read-out: Fatty Acid-Binding Protein 1 (FABP1), FABP1 (gene 2168); experiment: LTEA_HepaRG_FABP1: Life Technologies and Expression Analysis (LTEA) Assay for Fatty Acid-Binding Protein 1 (FABP1) using HepaRG (AID 2283494)
Outline: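 FABP1 expression by TaqMan qRT-PCR, normalised to three housekeeping genes, in HepaRG cells after 48 h chemical treatment. Eight-point half-log series topping at 100 uM in 0.5% DMSO, duplicates; gain or loss fitted relative to vehicle.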

[8] = read-out: Cytochrome P450 4A22 (Homo sapiens) (UniProt Q5TCH4); experiment: LTEA_HepaRG_CYP4A22: Life Technologies and Expression Analysis (LTEA) Assay for Cytochrome P450 4A22 (CYP4A22) using HepaRG (AID 2283495)
Outline: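 Cryopreserved HepaRG cells, plated and cultured 48 h, then switched to serum-free induction medium and treated 48 h (duplicates, up to 100 uM, half-log steps, 0.5% DMSO). Expression change of CYP4A22 was fitted bidirectionally against vehicle.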

[9] = read-out: Cytochrome P450 7A1 (Homo sapiens) (UniProt P22680); experiment: LTEA_HepaRG_CYP7A1: Life Technologies and Expression Analysis (LTEA) Assay for Cytochrome P450 7A1 (CYP7A1) using HepaRG (AID 2283496)
Outline: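 Using 0.5% DMSO as vehicle and baseline, chemicals were tested in duplicate over an 8-point range from 100 uM on HepaRG cells for 48 h; qRT-PCR signals were normalised to ACTB, GAPDH and POLR2A.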

[10] = read-out: Glutathione S-Transferase (GSTA2), GSTA2 (gene 2939); experiment: LTEA_HepaRG_GSTA2: Life Technologies and Expression Analysis (LTEA) Assay for Glutathione S-Transferase (GSTA2) using HepaRG (AID 2283497)
Outline: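 GSTA2 transcript levels came from Fluidigm TaqMan qRT-PCR normalized to three housekeeping genes, fitted in both directions against DMSO. HepaRG cultures received chemicals for 48 h in serum-free induction medium (0.5% DMSO), 8 half-log concentrations up to 100 uM, duplicate.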

[11] = read-out: Glutamate-cysteine ligase catalytic (GCLC), GCLC (gene 2729); experiment: LTEA_HepaRG_GCLC: Life Technologies and Expression Analysis (LTEA) Assay for Glutamate-cysteine ligase catalytic (GCLC) using HepaRG (AID 2283498)
Outline: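 Expression by TaqMan qRT-PCR, normalized to three housekeeping genes (ACTB, GAPDH, POLR2A), with up- or down-regulation fitted against DMSO. HepaRG cells dosed in duplicate for 48 h with 8 half-log concentrations up to 100 uM, vehicle 0.5% DMSO.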

[12] = read-out: growth arrest and DNA damage 45 (GADD45G), GADD45G (gene 10912); experiment: LTEA_HepaRG_GADD45G: Life Technologies and Expression Analysis (LTEA) Assay for growth arrest and DNA damage 45 (GADD45G) using HepaRG (AID 2283499)
Outline: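 Human hepatic HepaRG line treated 48 h with chemicals (eight concentrations, half-log steps from 100 uM); transcript induction or repression of GADD45G scored by qRT-PCR versus DMSO vehicle.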

[13] = read-out: Glutamate-cysteine ligase regulatory (GCLM), GCLM (gene 2730); experiment: LTEA_HepaRG_GCLM: Life Technologies and Expression Analysis (LTEA) Assay for Glutamate-cysteine ligase regulatory (GCLM) using HepaRG (AID 2283500)
Outline: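 HepaRG, 48 h dosing, 100 uM top, half-log x8, 0.5% DMSO vehicle. Readout: GCLM mRNA by TaqMan qRT-PCR, housekeeping-normalized (ACTB/GAPDH/POLR2A). Curves fit bidirectionally vs DMSO baseline.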

[14] = read-out: Glutathione S-transferase M3 (GSTM3), GSTM3 (gene 2947); experiment: LTEA_HepaRG_GSTM3: Life Technologies and Expression Analysis (LTEA) Assay for Glutathione S-transferase M3 (GSTM3) using HepaRG (AID 2283501)
Outline: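 Changes in GSTM3 expression, an oxidative-stress marker, were scored by bidirectional curve fitting against 0.5% DMSO vehicle. Human HepaRG cultures received chemicals for 48 h in duplicate, highest concentration 100 uM with half-log dilutions.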

[15] = read-out: Heat shock 70 kDa protein 1 (HSPA1A), gene 3303; experiment: LTEA_HepaRG_HSPA1A: Life Technologies and Expression Analysis (LTEA) Assay for Heat shock 70 kDa protein 1 (HSPA1A) using HepaRG (AID 2283502)
Outline: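 HepaRG, 48 h exposure, 8-pt half-log CRC from 100 uM in 0.5% DMSO, duplicates. Readout: TaqMan qRT-PCR of HSPA1A mRNA, housekeeping-normalized (ACTB/GAPDH/POLR2A). Bidirectional fit vs 0.5% DMSO baseline.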

[16] = read-out: Hypoxia-inducible factor 1-alpha (Homo sapiens) (UniProt Q16665); experiment: LTEA_HepaRG_HIF1A: Life Technologies and Expression Analysis (LTEA) Assay for Hypoxia-inducible factor 1 (HIF1A) Trancription factor using HepaRG (AID 2283503)
Outline: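 Gain- or loss-of-signal HIF1A mRNA changes are fitted against a DMSO baseline. HepaRG cultures receive eight concentrations, highest 100 uM, for 48 h in serum-free induction medium with 0.5% DMSO.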

[17] = read-out: 3-Hydroxy-3-Methylglutaryl-CoA Synthase 2 (HMGCS2), HMGCS2 (gene 3158); experiment: LTEA_HepaRG_HMGCS2: Life Technologies and Expression Analysis (LTEA) Assay for 3-Hydroxy-3-Methylglutaryl-CoA Synthase 2 (HMGCS2) using HepaRG (AID 2283504)
Outline: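 Expression of HMGCS2 in human HepaRG liver cells is measured by qRT-PCR 48 h after dosing (highest 100 uM, half-log series, 0.5% DMSO). Values come from bidirectional concentration-response fitting with DMSO as baseline.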

[18] = read-out: HGF (gene 3082); experiment: LTEA_HepaRG_HGF: Life Technologies and Expression Analysis (LTEA) Assay for Hepatocyte Growth Facto (HGF) using HepaRG (AID 2283505)
Outline: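 Gain or loss of HGF mRNA in human HepaRG liver cells after 48 h chemical exposure; eight concentrations up to 100 uM with 0.5% DMSO vehicle, quantified by TaqMan qRT-PCR.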

[19] = read-out: Insulin Like Growth Factor 1 (IGF1), IGF1 (gene 3479); experiment: LTEA_HepaRG_IGF1: Life Technologies and Expression Analysis (LTEA) Assay for Insulin Like Growth Factor 1 (IGF1) using HepaRG (AID 2283506)
Outline: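 qRT-PCR readout of IGF1 mRNA, normalized to three housekeeping genes, after 48 h chemical exposure of HepaRG cells. Concentrations: 8-point half-log series, top 100 uM, 0.5% DMSO vehicle. Gain or loss fitted against DMSO baseline.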

[20] = read-out: Early growth response protein 1 (EGR1) transcription factor, EGR1 (gene 1958); experiment: LTEA_HepaRG_EGR1: Life Technologies and Expression Analysis (LTEA) Assay for Early growth response protein 1 (EGR1) transcription factor using HepaRG (AID 2283490)
Outline: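 EGR1 transcript levels quantified by qRT-PCR (Fluidigm arrays) against three housekeeping genes after 48 h chemical exposure of HepaRG cells. Eight-point half-log series topping at 100 uM, 0.5% DMSO vehicle, analyzed for gain or loss.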

Measured: AC50

Sequence of Cytochrome P450 3A4 (Homo sapiens) (P08684 whole entry, looked up): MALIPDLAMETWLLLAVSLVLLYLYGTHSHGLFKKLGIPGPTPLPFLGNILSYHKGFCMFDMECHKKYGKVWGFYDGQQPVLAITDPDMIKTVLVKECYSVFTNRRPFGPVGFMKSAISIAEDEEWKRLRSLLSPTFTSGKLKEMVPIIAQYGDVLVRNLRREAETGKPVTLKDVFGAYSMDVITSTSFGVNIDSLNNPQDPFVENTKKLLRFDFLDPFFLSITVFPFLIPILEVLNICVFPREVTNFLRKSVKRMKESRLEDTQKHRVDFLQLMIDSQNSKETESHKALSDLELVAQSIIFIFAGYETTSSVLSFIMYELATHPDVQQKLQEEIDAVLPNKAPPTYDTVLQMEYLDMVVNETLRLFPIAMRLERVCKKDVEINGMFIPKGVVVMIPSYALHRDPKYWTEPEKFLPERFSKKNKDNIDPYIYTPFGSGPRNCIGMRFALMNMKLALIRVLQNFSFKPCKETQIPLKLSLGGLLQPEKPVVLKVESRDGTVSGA
Sequence of Hypoxia-inducible factor 1-alpha (Homo sapiens) (Q16665 whole entry, looked up): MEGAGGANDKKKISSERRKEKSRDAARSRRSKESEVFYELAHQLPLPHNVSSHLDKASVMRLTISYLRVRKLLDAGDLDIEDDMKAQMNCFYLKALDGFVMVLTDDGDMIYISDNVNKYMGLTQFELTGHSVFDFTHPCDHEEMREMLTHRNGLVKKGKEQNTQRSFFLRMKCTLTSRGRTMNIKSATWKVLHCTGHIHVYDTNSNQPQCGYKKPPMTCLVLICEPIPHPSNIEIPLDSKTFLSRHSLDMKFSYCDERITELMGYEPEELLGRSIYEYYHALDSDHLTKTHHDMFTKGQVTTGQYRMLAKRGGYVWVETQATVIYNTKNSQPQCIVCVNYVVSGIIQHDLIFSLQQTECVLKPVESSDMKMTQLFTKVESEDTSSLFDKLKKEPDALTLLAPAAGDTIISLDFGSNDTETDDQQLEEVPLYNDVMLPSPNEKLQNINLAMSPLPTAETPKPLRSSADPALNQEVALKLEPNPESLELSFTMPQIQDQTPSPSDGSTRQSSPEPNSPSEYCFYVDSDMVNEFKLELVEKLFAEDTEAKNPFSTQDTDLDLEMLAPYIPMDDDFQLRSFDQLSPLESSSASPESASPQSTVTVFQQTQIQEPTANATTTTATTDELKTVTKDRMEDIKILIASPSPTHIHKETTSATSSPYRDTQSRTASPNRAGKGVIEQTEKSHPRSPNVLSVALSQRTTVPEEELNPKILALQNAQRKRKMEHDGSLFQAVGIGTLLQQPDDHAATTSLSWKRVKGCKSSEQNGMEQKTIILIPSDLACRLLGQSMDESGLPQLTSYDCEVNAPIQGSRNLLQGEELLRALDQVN
Sequence of Cytochrome P450 3A7 (Homo sapiens) (P24462 whole entry, looked up): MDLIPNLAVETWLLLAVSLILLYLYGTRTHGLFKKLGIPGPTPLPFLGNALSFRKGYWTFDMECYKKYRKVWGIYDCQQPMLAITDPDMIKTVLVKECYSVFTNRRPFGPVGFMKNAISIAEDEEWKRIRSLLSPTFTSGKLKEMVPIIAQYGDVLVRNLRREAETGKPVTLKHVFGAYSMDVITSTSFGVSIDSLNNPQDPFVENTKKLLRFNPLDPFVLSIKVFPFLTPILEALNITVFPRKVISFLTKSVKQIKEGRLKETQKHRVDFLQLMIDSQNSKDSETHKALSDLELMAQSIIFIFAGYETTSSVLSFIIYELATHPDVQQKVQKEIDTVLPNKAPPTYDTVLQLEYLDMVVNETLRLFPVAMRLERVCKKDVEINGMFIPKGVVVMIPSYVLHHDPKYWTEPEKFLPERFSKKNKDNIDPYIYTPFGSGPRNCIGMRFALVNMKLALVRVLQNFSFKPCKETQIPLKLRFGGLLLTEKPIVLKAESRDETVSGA

CCCCCCCCCC[N+](C)(C)CCCCCCCCCC
inactive: [3] | [5] | [6] | [7] | [9] | [13] | [14] | [15]
active: [1] 63.1 µM | [2] 74 µM | [4] 80.9 µM | [8] 25.5 µM | [10] 74.5 µM | [11] 83.7 µM | [12] 83.7 µM | [16] 82.7 µM | [17] 77.4 µM | [18] 50 µM | [19] 67.7 µM

CCSC(=O)N(CC)C1CCCCC1
not listed: [6] | [9] | [12]
inactive: all other assays above

Oc1ccc(Cl)cc1Cl
not listed: [6]
inactive: all other assays above
